Inhibition data for 82 molecules are collected here from PubChem BioAssay AID1053197 (The Scripps Research Institute Molecular Screening Center, 2014).

Broadly, the inhibition is the change of the read-out against control, counted positive when it falls.

Hit rate of the full screen: of about 370,000 compounds, about 2,600 (0.7%) were called active. The list comes from a sample in which actives are over-represented; it also holds similar structures and randomly drawn compounds. Values without a mark were called inactive.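 Rule for the calls: active = inhibition above a cutoff: mean of compounds within the control limits plus 3 SD of those (cut at about 17% in these data); inactive = the rest.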

The target in the assay is Sialate O-acetylesterase (Homo sapiens) (UniProt Q9HAT2). As to the kind of experiment: human SIAE inhibitors, primary screen, biochemical, fluorescence polarization, FP-Rh probe, 1536-well HTS (AID 1053197).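 Note: 0% = plate median of compound wells and 100% = probe without SIAE protein.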 The following applies: SIAE FP-Rh probe binding, at 9.66 µM, active compounds read high. A general note: In fluorescence polarisation assays a small probe gives low polarisation when free and higher when bound to something large.
Sialate O-acetylesterase (Homo sapiens), sequence (Q9HAT2 whole entry, looked up): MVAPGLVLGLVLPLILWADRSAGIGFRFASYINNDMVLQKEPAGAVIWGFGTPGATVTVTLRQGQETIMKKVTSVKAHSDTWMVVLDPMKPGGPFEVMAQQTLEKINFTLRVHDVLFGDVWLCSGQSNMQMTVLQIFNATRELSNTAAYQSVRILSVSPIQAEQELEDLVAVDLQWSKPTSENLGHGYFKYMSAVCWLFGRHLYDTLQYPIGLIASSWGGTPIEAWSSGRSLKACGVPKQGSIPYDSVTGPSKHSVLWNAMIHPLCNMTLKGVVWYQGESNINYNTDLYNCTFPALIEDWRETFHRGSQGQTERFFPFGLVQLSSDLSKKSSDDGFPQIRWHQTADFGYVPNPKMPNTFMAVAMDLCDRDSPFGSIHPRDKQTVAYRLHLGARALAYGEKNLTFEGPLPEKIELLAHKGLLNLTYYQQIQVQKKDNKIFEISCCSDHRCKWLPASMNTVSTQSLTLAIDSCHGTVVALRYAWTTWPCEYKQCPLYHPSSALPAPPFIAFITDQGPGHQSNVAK
For `CC(=O)Nc1nc2ncccn2c1-c1ccc(C(F)(F)F)cc1`, the inhibition was 4.66%. Consider `COCCNC(=O)Nc1ccc2nc(-c3ccco3)c(-c3ccco3)nc2c1`, for which the inhibition was 37.3% (active).

Regarding `C=CCN1C(=O)[C@@H](CC(=O)NCCCCc2ccccc2)[C@]2(C(=O)OCC)CCCCC/C=C/12`, the inhibition is -2.6%.

For `C=CS(=O)(=O)N(Cc1nnn(Cc2ccccc2)c1Br)[C@H](C(=O)OC)C(C)C`, the inhibition was 2.36%. `COC(=O)c1c(C(=O)OC)c2n(c1C)CCS2`: the inhibition was -0.54%. Under `Cc1cc(C)n2ncc(C(=O)Nc3ccc4c(c3)OCCO4)c2n1` stands 13.6%; under `CCn1c(=O)n2n(c1=O)[C@@]1(C=C3CCCC[C@H]32)N=C(NC(=O)c2ccccc2)N(Cc2ccccc2)[C@H]1Cc1ccccc1`, 7.65%. Under `CN[C@H]1C[C@H]2c3cc(N4CCOCC4)ccc3CCN2C[C@H]1[C@H](C)O` stands 3.31%. In the case of `COc1cc(/C=C(\C#N)C(=O)Nc2ccc3ccccc3c2)c([N+](=O)[O-])cc1OC`, the inhibition was -1.47%.

Turning to `C=C(C)C#CC(Cc1ccccc1)N(CC1CC1)/C(N)=N/C(=O)OCc1ccccc1` (configuration not stated), the inhibition was 8.05%. With `CCOc1ccc2nc(NC(=O)CSc3nc4c(c(=O)n(C)c(=O)n4C)n3CC)sc2c1`, the inhibition is -3.15%.

`Cc1ccc(-n2c(SCC(=O)Nc3ccc(S(=O)(=O)Nc4nccs4)cc3)nnc2-c2ccncc2)cc1`: the inhibition was -12.6%.

Take `CC(C)(C)NC(=O)C(c1cccnc1)N(C(=O)c1cnco1)c1ccc(C(C)(C)C)cc1` (configuration not stated): the inhibition was 2.03%.

As for `C=CCN1[C@@H](Cc2ccccc2)COc2cccc(N3CCSCC3)c2S1(=O)=O`, the inhibition was -1.03%.

On to `CC(=O)Nc1ccc(C(=O)CSc2nnc(Cc3ccccc3)o2)cc1`, for which the inhibition was -1.29%.

In the case of `CC(=O)CSc1nnc(CSc2ncccn2)n1C1CCCCC1`, the inhibition was 23.7% (active). With `CC(=O)Nc1ccc(Nc2cc(C)nc(Nc3ccc(NC(C)=O)cc3)n2)cc1`, the inhibition is 19.1% (active). As for `CC1CCCCC1NC(=O)/C(C#N)=C/C=C/c1ccccc1[N+](=O)[O-]` (configuration not stated), the inhibition was 17.2% (active). As to `Cc1nc(-c2ccc(F)cc2)c(CC(=O)N(C)CC(=O)Nc2c(C)cccc2C)s1`, the inhibition was -6.4%.

As to `CC(C)(O)C#Cc1ccc(C(=O)N2CCC(C(N)=O)(N3CCCCC3)CC2)cc1`, the inhibition was 22.5% (active).

In the case of `COc1ccccc1/C=C/CN1CCC(CO)(Cc2ccccc2)CC1`, the inhibition was -3.81%.

As for `O=C(NCc1cccs1)C1CCN(S(=O)(=O)c2ccccc2[N+](=O)[O-])CC1`, the inhibition was -0.55%.

Regarding `CCOC(=O)c1ccccc1N1C(=O)C2Sc3[nH]c(=O)sc3C(/C=C/c3ccccc3)C2C1=O` (configuration not stated), the inhibition is 15.9%. Consider `Nc1ncnc2c1ncn2[C@@H]1O[C@H](C(=O)N2CCSC2)[C@@H](O)[C@H]1O`, for which the inhibition was 1.67%. With `CCOC(=O)C(=O)C1C(=O)Nc2ccccc21` (configuration not stated), the inhibition was 20.6% (active).

For `C#CCNC(=O)C[C@H]1C[C@@]2(C(=O)OC)C(=C[C@H](C(C)C)O[C@@H]2C2CC2)N(Cc2ccco2)C1=O`, the inhibition is 4.68%. Consider `COc1ccccc1-n1c(SCC(=O)O)nc2sc3c(c2c1=O)CCC3`, for which the inhibition was -0.36%. As to `Cc1cccc(C2c3c(n(C)c(=O)n(C)c3=O)N=C3c4ccccc4C(=O)C32)c1` (configuration not stated), the inhibition is 17.7% (active).

Take `COC(=O)c1cccc(Cn2ccc3ccc(-c4ccc5ccn(C(=O)c6ccccc6C)c5c4)cc32)c1`: the inhibition is 12.8%. On to `CCC[C@H]1C(=O)CC[C@@]23CCCN2C(=O)CCC[C@@H]13`, for which the inhibition is -0.79%. Consider `FC(F)(F)c1cccc(Cn2ccc3ccc(-c4ccc5ccn(Cc6ccccc6)c5c4)cc32)c1`, for which the inhibition is -4.98%. As to `CN1[C@H](Cc2ccccc2)COc2cccc(N3CCSCC3)c2S1(=O)=O`, the inhibition was -5.79%. Regarding `CCOc1ccc(Oc2c(Cl)cnn(-c3ccc(C)cc3)c2=O)cc1`, the inhibition is -1.82%.

Regarding `CC(C)N1CCCCC(NC(=O)c2ccc3ccccc3c2)C1=O` (configuration not stated), the inhibition was -1.26%.

With `O=C(O)/C(=C/c1cccnc1)NC(=O)c1ccccc1`, the inhibition is 5.04%. With `CNS(=O)(=O)c1ccc(NC(=O)Nc2ccc3c(c2)OCO3)cc1`, the inhibition is -0.18%. In the case of `CCC(CO)Nc1cccc2c1S(=O)(=O)N(Cc1cn(Cc3ccccc3C(F)(F)F)nn1)Cc1ccccc1O2` (configuration not stated), the inhibition was 7.92%. For `CCCn1c(O)c(CN2CCCC(C)C2)c(C)c(C#N)c1=O` (configuration not stated), the inhibition was 43.7% (active). Consider `O=C1CC(c2ccccc2)=NN1c1ccc([N+](=O)[O-])cc1`, for which the inhibition is 19.8% (active). With `O=C(NC(=O)c1ccccc1N1CCCCC1)Nc1ccc(Br)cc1`, the inhibition is 2.43%. With `CN(C(=O)COc1nnc(-c2cccs2)c(-c2cccs2)n1)c1ccccc1`, the inhibition was -4.55%. Under `c1ccc2[nH]c(-c3nc4ccccc4[nH]3)nc2c1` stands 47.9% (active); under `Cc1cc(=O)[nH]c(SCC(=O)Nc2ccc(Cl)cc2C)n1`, 1.99%; under `Cc1ccc(NC(=S)NNC(=O)CSc2nnc(SCc3ccccc3Cl)s2)cc1`, 5.21%. On to `O=C(c1cccnc1)N1CCN(S(=O)(=O)c2cccs2)CC1`, for which the inhibition was 4.01%. The same measure for `COC(=O)CC1CCc2cc(C)cc(C(CC(C)C)NC(=O)[C@H](CC(C)C)NC(=O)OCc3ccccc3)c2O1` (some centres not stated): 4.19%; for `Cc1ccc(/C=N/NC(=O)Cn2ccc(C(F)(F)F)n2)o1`: 2.98%; for `O=C(Nc1ccccc1N1CCCC1)c1ccc(F)c(S(=O)(=O)N2CCOCC2)c1`: 20.5% (active). With `O=C(CCCCCN1C(=O)C2C3C=CC(C3)C2C1=O)Nc1ccccc1` (configuration not stated), the inhibition is 0.48%. Turning to `O=C(CSc1ccc(Cl)cc1)NC1CC1`, the inhibition is -0.71%. Turning to `Cc1nc2ccc(C(=O)N3CCN(C(=O)C(C)(C)C)CC3)cc2n1C1CCCC1`, the inhibition was 1.16%. Consider `CCOc1ccc(-n2c(SCC(=O)Nc3cc(C)c(NC(=O)c4ccccc4)cc3OC)nnc2-c2cccs2)cc1`, for which the inhibition was -1.97%.

Regarding `CCn1c(CSc2ncccn2)nnc1SCC(=O)N1c2ccccc2CC1C` (configuration not stated), the inhibition was 6.44%. For the molecule `CC(=O)Nc1cccc(Nc2ccc(C#N)cc2)c1`, the inhibition was 7.95%. The same measure for `CN(C)S(=O)(=O)c1ccc(NC(=O)COC(=O)c2n[nH]c3ccccc23)cc1`: -22.8%; for `COc1ccc(NC(=O)/C(N=Nc2cccc(S(=O)(=O)Nc3ccc(SC(F)F)cc3)c2)=C(\C)O)cc1`: 17.2% (active). In the case of `CCOC(=O)[C@]12CCCC=C1N(Cc1ccc(OC)cc1)C(=O)[C@@H]2CC(=O)NCc1cccs1`, the inhibition is 0.94%. With `CCC(=O)N1CCC(C(N)=O)(N2CCCCC2)CC1`, the inhibition was -0.17%.

On to `CCOc1cccc(-c2nnc(SCC(=O)NC3CC3)n2C)c1`, for which the inhibition was -3.03%. Turning to `CCN(/N=C/c1ccc(N(C)C)cc1)c1nc2ccccc2[nH]1`, the inhibition is 4.94%.

In the case of `COC(=O)CN1C(=O)C(O)=C(C(C)=O)C1c1ccc([N+](=O)[O-])cc1` (configuration not stated), the inhibition was -9.46%.

Turning to `Cc1ccc(OC(=O)c2c(C)nn(-c3ccccc3)c2C)cc1`, the inhibition is 5.09%. With `Cc1cc(C)cc(NC(=S)NCCCN2CCOCC2)c1`, the inhibition is -2%. `CC(=O)Nc1ccc(NC(=O)C(NS(=O)(=O)c2ccc3c(c2)OCCO3)C(C)C)cc1` (configuration not stated): the inhibition was -4.61%. Consider `O=C(CSc1nc2ccccc2n1Cc1ccccc1)NNC(=S)Nc1ccccc1`, for which the inhibition was 2.33%. Regarding `CC(=O)Nc1ccc(S(=O)(=O)N2CCCC2C(=O)O)cc1` (configuration not stated), the inhibition was -4.8%. On to `COc1ccc(-c2nnc(SCC(=O)c3ccc4c(c3)OCCO4)o2)cc1`, for which the inhibition is -8.81%. In the case of `COc1ccc(CSc2nnc(SCC(=O)Nc3ccccc3C(F)(F)F)s2)cc1`, the inhibition is 2.74%.

On to `O=C(Nn1c(SCc2ccc([N+](=O)[O-])cc2)nc2ccccc2c1=O)c1ccc(F)cc1`, for which the inhibition is -45.6%. As for `CCN(CC)C(=O)CC[C@@H]1CC[C@]2(CCCN(S(=O)(=O)C3CCCCC3)C2)O1`, the inhibition is 0.62%. Regarding `Cc1nc(NC(=O)C(C)(C)C)sc1[N+](=O)[O-]`, the inhibition is -3.66%. Take `COC(=O)C1CN(CCc2ccccc2)CCS(=O)(=O)N1Cc1ccc(F)cc1` (configuration not stated): the inhibition was 4.17%.

As for `NS(=O)(=O)c1ccc(NC(=S)NC(=O)c2cccnc2)cc1`, the inhibition was 1.85%. Under `Nc1ccc2nc3c(=O)[nH]c(=S)[nH]c3nc2c1` stands 31.8% (active). Under `CCOc1ccc(NC(=O)CSc2nc3ccccc3c(=O)n2Cc2cccs2)cc1` stands 0.33%. The same measure for `CCOC(=O)C1(Cc2ccccc2)CCN(Cc2cn(C(C)=O)c3ccccc23)CC1`: -0.8%. Take `CCOc1ccc(Nc2nc(Cc3nnc(SCC(=O)c4ccc(C)cc4)o3)cs2)cc1`: the inhibition was 18.2% (active). Consider `COC(=O)C1=C(C(=O)OC)C2(OC1c1ccc(Br)cc1)C(=O)c1ccccc1C2=O` (configuration not stated), for which the inhibition is 14.3%. On to `COC(=O)[C@]12C[C@H](CC(=O)N3CCN(C(=O)C4CC4)CC3)C(=O)N(CCC3=CCCCC3)C1=C[C@H](C(C)C)O[C@@H]2C1CC1`, for which the inhibition is 0.92%. Regarding `Cc1ccc2c(c1)C1CN(C)CCC1N2C(=O)c1ccccc1NS(=O)(=O)c1ccc(F)cc1C` (configuration not stated), the inhibition was -4.94%. As to `CC1(C)C/C(=C(/C#N)C(N)=O)CCO1`, the inhibition was 17.1% (active). With `Fc1ccc2nc(COCc3nc4ccc(F)cc4[nH]3)[nH]c2c1`, the inhibition was -7.18%.
